From PubChem BioAssay
HT1080-NT tox – qHTS for induction of synthetic lethality in tumor cells producing 2HG: qHTS for the HT-1080-NT fibrosarcoma cell line; HT-1080-NT fibrosarcoma viability, CellTiter-Glo ATP luminescence, 48 h; Potency, µM (doses to about 46.1 µM), most hits filed as cytotoxic; 1.6% of 360,000 active; AID 686970, 2013;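 note: NT is the 2HG producing partner of a matched IDH1 knockdown line; nearly all actives have a fitted effect of over 55% in size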
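HT-1080-NT fibrosarcoma cells (2HG-overproducing), 750 cells/well in RPMI with 5% FBS, dosed after 2 h and incubated 48 h at 37C. CellTiter-Glo luminescence normalized to DMSO and no-cell wells; concentration-response curves fitted and classed.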
DT40 TDP1 no CPT – qHTS for Inhibitors of human tyrosyl-DNA phosphodiesterase 1 (TDP1): qHTS in cells in absence of CPT | DT40 Tdp1-/- hTDP1 cells, no CPT, ATP luminescence, 48 h | Potency, µM (highest dose often 46.2 µM), actives largely listed as inhibitors | 15% of 420,000 active | AID 686978, 2013; note: nearly all actives have a fitted effect of over 55% in size
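Seeded 400 DT40-hTDP1 cells/well (vehicle DMSO, no 20 nM CPT); pinned compounds; ≥48 hr at 37 °C; CellTiter-Glo luminescence as viability measure.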
HT1080 IDH1KD tx – qHTS for induction of synthetic lethality in tumor cells producing 2HG: qHTS for the HT-1080-IDH1KD cell line; Potency, µM (highest dose often 46.1 µM), hits mostly cytotoxic; HT-1080 IDH1 knockdown viability, ATP luminescence, 48 h; AID 686971, 2013; 2% of 360,000 active
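HT-1080-IDH1KD cells (IDH1 knocked down), 750/well in RPMI with 5% FBS, treated with compound 48 h at 37 degrees C. Viability by CellTiter-Glo luminescence, normalised to DMSO and no-cell wells; concentration-response curves classed.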
KB-V1 cytotox – qHTS assay for MDR1-selective chemotherapeutics: Primary screen using the drug-selected MDR subline cells KB-V1. KB-V1 MDR cells viability, CellTiter-Glo, 72 h. 3.4% of 400,000 active. Potency, µM (series often up to 46.1 µM), actives largely listed as cytotoxic; note: nearly all actives have a fitted effect of over 60% in size
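qHTS viability screen in drug-selected KB-V1 MDR cells: 72 h compound treatment at 37 degrees C, ATP luminescence end point.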
KB-3-1 cytotox – qHTS assay for MDR1-selective chemotherapeutics: Primary screen using the parental adenocarcinoma cell KB-3-1; KB-3-1 viability, CellTiter-Glo ATP luminescence, 72 h; AID 1347075, 2019; Potency, µM (highest dose often 46.1 µM), usual class: cytotoxic; 1.4% of 400,000 active; note: nearly all actives have a fitted effect of over 60% in size
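Cells are dispensed, compounds pinned in, plates held at 37 °C for 72 h, then CellTiter-Glo is added and luminescence read after 10 minutes. Cell line: parental KB-3-1 in phenol-red-free DMEM, 10% FBS.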
DT40 TDP1 CPT – qHTS for Inhibitors of human tyrosyl-DNA phosphodiesterase 1 (TDP1): qHTS in cells in presence of CPT | 12% of 420,000 active | Potency, µM (doses to about 46.2 µM), usual class: inhibitors | chicken DT40 Tdp1-/-;hTDP1 cells + 20 nM CPT, ATP luminescence, 48 h | AID 686979, 2013; note: nearly all actives have a fitted effect of over 55% in size
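Cell growth measured by CellTiter-Glo luminescence after a minimum 48 h, 37 C compound exposure with 20 nM CPT in Tdp1-knockout DT40 cells stably expressing hTDP1, seeded 400/well; qHTS titration format.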
Large screens that a line does not name were inactive. In the library only some 19% were active in any assay of this set; here they are far more common. Calls come from the whole dose curve; as a rule, active = well fitted curve in the direction sought with a large enough effect; inconclusive = small, poorly fitted or top-dose-only effect, or another doubt; inactive = no such curve, though single readings can be large; an effect the other way counts as inactive or inconclusive.

COc1ccccc1N1CCN(C(=O)CCNS(=O)(=O)c2cc(Br)cnc2N)CC1	DT40 TDP1 no CPT inconclusive, DT40 TDP1 CPT 18µM
CCOc1ccccc1-c1noc(CSc2nnc(-c3ccncc3)n2-c2ccc(F)cc2)n1	DT40 TDP1 no CPT 16µM (no result: HT1080-NT tox, HT1080 IDH1KD tx)
Cc1cc(C(=O)NCC2CCC3(CCN(Cc4cccc(F)c4F)CC3)O2)n(C)n1 (centres undefined)	DT40 TDP1 no CPT 12µM, DT40 TDP1 CPT 21µM (no result: HT1080-NT tox, HT1080 IDH1KD tx, KB-V1 cytotox, KB-3-1 cytotox)
CCCCNC(=O)Cn1c(=O)cc(C)c2c(C)nn(-c3ccc(CC)cc3)c21	none (no result: HT1080-NT tox, HT1080 IDH1KD tx)
Cn1c(=O)c(/C=C/c2ccccc2)nc2ccccc21	DT40 TDP1 no CPT 16µM, KB-V1 cytotox 15µM, KB-3-1 cytotox inconclusive, DT40 TDP1 CPT inconclusive
COc1ccc(Cl)cc1NC(=O)c1cc2nc(-c3ccc(C)cc3)cc(C(F)(F)F)n2n1	DT40 TDP1 no CPT inconclusive, KB-3-1 cytotox inconclusive (no result: HT1080-NT tox, HT1080 IDH1KD tx)
Cc1ccc(Cn2c(C(=O)O)c(CNCCc3cccs3)c3ccc(C)cc32)cc1	KB-V1 cytotox inconclusive, DT40 TDP1 CPT inconclusive (no result: HT1080-NT tox, HT1080 IDH1KD tx)
CCOC(=O)C(C)N1N=C(/C=C/c2ccc(OC)cc2)CCC1=O (centres undefined)	DT40 TDP1 no CPT 13µM, DT40 TDP1 CPT inconclusive
CCOC(=O)Cc1c(C)nc2c(-c3cccc(Br)c3)c[nH]n2c1=O	HT1080-NT tox inconclusive, DT40 TDP1 no CPT 4.1µM, HT1080 IDH1KD tx inconclusive, DT40 TDP1 CPT 9.2µM
O=C1CCCCCCC(=O)[C@H](O)C[C@H](c2ccccc2)O1	none
O=C(CCN1CCN(C(c2ccccc2)c2ccccc2)CC1)N/N=C/c1ccc(O)cc1O	HT1080-NT tox inconclusive, DT40 TDP1 no CPT 5.17µM, HT1080 IDH1KD tx inconclusive, KB-3-1 cytotox inconclusive, DT40 TDP1 CPT 6.51µM
COc1ccc(C)cc1NC(=O)C1CCN(S(=O)(=O)c2ccc3[nH]c4c(c3c2)CCCCC4)CC1	DT40 TDP1 no CPT inconclusive (no result: HT1080-NT tox, HT1080 IDH1KD tx)
CC(=O)Nc1ccc2nc(SCCOc3ccc(C)cc3)sc2c1	DT40 TDP1 no CPT inconclusive (no result: HT1080-NT tox, HT1080 IDH1KD tx)
COc1ccc(CN(C)C(=O)c2ccc(NS(=O)(=O)c3ccc(F)cc3)cc2)c(OC)c1	none
O=C(Cc1ccccc1[N+](=O)[O-])NCCC1=CCCCC1	DT40 TDP1 no CPT inconclusive
N#C/C(=C\c1c(Cl)cccc1Cl)c1nn(-c2ccccc2)c(-n2cccc2)c1C#N	HT1080-NT tox inconclusive, DT40 TDP1 no CPT 21µM, DT40 TDP1 CPT 26µM
CC(O)CNc1nc2sc3c(c2c(=O)n1CCc1ccccc1)CCCCC3 (centres undefined)	HT1080-NT tox inconclusive, DT40 TDP1 no CPT 16.4µM, HT1080 IDH1KD tx inconclusive, DT40 TDP1 CPT 23.1µM
COc1ccc(CCN(C)C(=S)Nc2cccc(C)c2)cc1OC	KB-V1 cytotox inconclusive
O=C(Cc1ccc2c(c1)OCO2)N1CCOc2ccc(CN3CCOCC3)cc2C1	none (no result: HT1080-NT tox, HT1080 IDH1KD tx, KB-V1 cytotox, KB-3-1 cytotox)
C/C(=N\NC(=O)c1c(Cl)c(C)nn1C)c1cccc(NC(=O)COc2ccc(Cl)cc2)c1	DT40 TDP1 no CPT 16µM, KB-V1 cytotox inconclusive, DT40 TDP1 CPT inconclusive
Cc1cc(Nc2cc(Cl)ccc2C)n2nc(Cc3ccccc3)nc2n1	DT40 TDP1 no CPT inconclusive, DT40 TDP1 CPT inconclusive (no result: HT1080-NT tox, HT1080 IDH1KD tx)
CC(O)(CS(=O)(=O)Cc1ccccc1)c1ccc(Cl)cc1 (centres undefined)	none
O=C(NCCCN1CCCC1=O)c1cc(-c2ccc(F)cc2)nc2ccccc12	DT40 TDP1 no CPT 26µM, KB-V1 cytotox inconclusive, DT40 TDP1 CPT inconclusive
Cc1nc(SCC(=O)N2CCN(C(=O)c3ccco3)CC2)c2c(C)c(C)sc2n1	DT40 TDP1 no CPT inconclusive, KB-V1 cytotox inconclusive, DT40 TDP1 CPT inconclusive
O=C(CNCC1CCCCC1)Nc1ccc(OC(F)(F)F)cc1	none
